Measured values reported in PubChem BioAssay AID686979 (National Center for Advancing Translational Sciences (NCATS), 2013).
About 50,000 (12%) of roughly 420,000 compounds were called active. Not shown: some 26% with an inconclusive outcome. What follows is part of a selection rich in actives, with near analogues and random picks from the rest. Entries that show only a call come without a potency. Unmarked numbers belong to inactive results. Calls come from the whole dose curve; as a rule, active = well fitted inhibition curve with a large enough effect; inconclusive = small, poorly fitted or top-dose-only effect; inactive = flat fitted curve, though single readings scatter.

Experiment: qHTS for Inhibitors of human tyrosyl-DNA phosphodiesterase 1 (TDP1): qHTS in cells in presence of CPT; note: nearly all actives have a fitted effect of over 55% in size
Conditions: chicken DT40 Tdp1-/-;hTDP1 cells + 20 nM CPT, ATP luminescence, 48 h; series mostly up to 46.2 µM
How it was run: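 Chicken DT40 Tdp1-/- cells stably complemented with human TDP1 were seeded at 400 cells/well in medium containing 20 nM camptothecin, exposed to pin-transferred compounds, and grown at 37 °C for at least 48 hr. Viability was read as ATP luminescence.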
Potency is the fitted concentration of half-maximal effect.

| SMILES | Potency | activity change, negative = growth inhibition |
| --- | --- | --- |
| O=S(=O)(c1cccc2nonc12)N1CCN(c2cccc(Cl)c2)CC1 | inactive | – |
| S=C(NCc1cccnc1)Nc1ccc(Cl)cc1Cl | inactive | – |
| CCCOC(=O)c1ccc(N2C(=O)c3ccccc3C2=O)cc1 | inactive | – |
| COc1ccccc1CNC(=O)c1ccc(CS(=O)(=O)c2ccccc2)o1 | inactive | – |
| CN1CC(O)c2cc(N=NC(N)=O)c(O)cc21 (stereo not given) | inactive | – |
| O=C(OCc1ccc([N+](=O)[O-])cc1)c1ccccn1 | inactive | – |
| COc1ccccc1C(=O)NC(CCSC)C(=O)N1CCN(C(C)=O)CC1 (stereo not given) | inactive | – |
| CCN1CCN(C(=O)CN(C)S(=O)(=O)c2ccc3ccccc3c2)CC1 | inactive | – |
| O=C(NCCCn1ccnc1)c1cc(Br)c(Br)s1 | inactive | – |
| C=CCn1c(CSc2nc3ccccc3s2)nnc1SCC(=O)NCc1ccco1 | inactive | – |
| S=c1[nH]nc2c3c4c(sc3ncn12)CCCC4 | inactive | – |
| O=C(Nc1ccc(S(=O)(=O)N2CCCCC2)cc1)c1cnccn1 | inactive | – |
| O=C(COC(=O)c1cc2c(s1)CCCC2)NCc1ccccc1Cl | inactive | – |
| O=C(O)C1CCCN(CCC=C(c2ccccc2)c2ccccc2)C1 (stereo not given) | inactive | – |
| CC(=O)N1CCc2ccc(N)cc21 | inactive | – |
| O=C(CN1C(=O)NC2(CCc3ccccc32)C1=O)NC1CCCCC1 (stereo not given) | inactive | – |
| CCC1(CC)NC(=O)N(Cc2nc3ccccc3s2)C1=O | inactive | – |
| O=C(NC1CCCC1)C1c2ccccc2OCC(=O)N1CC(F)(F)F (stereo not given) | inactive | – |
| CCOc1ccc(N(C)Cc2cc(=O)oc3ccc(OC)cc23)cc1 | inactive | – |
| CCCCCCN1C[C@@H](O)[C@H](n2cc(COC(=O)c3ccccc3)nn2)C[C@@H]1c1ccc(Cl)cc1 | inactive | – |
| COc1ccccc1NC(=O)CSc1nnc(Cn2nnc(-c3ccccc3)n2)n1-c1ccccc1 | 18.4 µM (active) | – |
| Cc1nc2c(-c3ccccc3)c(C)[nH]n2c(=O)c1Cl | inactive | – |
| CC1(C(=O)NNC(=S)NCC2CCCO2)CC1(Cl)Cl (stereo not given) | 18.4 µM (active) | – |
| CCCC(=O)N1CCC1(C)C(=O)NCc1ccc(SC)cc1 (stereo not given) | inactive | – |

| SMILES | Potency | activity change, negative = growth inhibition |
| --- | --- | --- |
| CSc1ncnc2c1ncn2CCCNCC(C)c1ccccc1 (stereo not given) | inactive | – |
| Cc1ccccc1CN1CCC(CNC(=O)c2c(C)oc3ncnc(N4CCCCC4)c23)CC1 | inactive | – |
| C[C@H](NC(=O)CC[C@H]1O[C@@H](n2ccc(=O)[nH]c2=O)[C@H](O)[C@@H]1O)c1cccc2ccccc12 | inactive | – |
| O=[N+]([O-])c1ccccc1/C=C/CN1CCCC(CO)C1 (stereo not given) | inactive | – |
| O=C1c2cccc3c([N+](=O)[O-])ccc(c23)C(=O)N1CC1CCCO1 (stereo not given) | 6.51 µM (active) | – |
| O=C(Nc1nnc(-c2ccc(Cl)cc2)o1)c1ccccc1Br | 23.1 µM (active) | – |
| CC(=O)c1ccc(NS(=O)(=O)c2ccc(-c3cc(C)no3)s2)cc1 | inactive | – |
| CC(C)(C)C(=O)Nc1c(Br)c(C2CC2)nn1-c1ccccc1 | inactive | – |
| CCOC(=O)N1CCN(C(=O)c2ccc(S(=O)(=O)Nc3cccc(C(F)(F)F)c3)cc2)CC1 | 16.4 µM (active) | – |
| COC(=O)c1cccc(N(C(=O)CNC(=O)c2cccs2)C(C(=O)NCC2CCCO2)c2ccc(OC)c(OC)c2)c1 (stereo not given) | inactive | – |
| O=C(Oc1ccccc1)c1ccc2nccnc2c1 | inactive | – |
| C/C(CC(=O)NCc1ccc(Cl)cc1)=N\NC(=O)COc1ccc(C)cc1Br | 16.4 µM (active) | – |
| COc1cc(/C=C/C(=O)Nc2ccc(OC)c(S(=O)(=O)N3CCOCC3)c2)ccc1OCC#N | inactive | – |
| COc1ccc(-n2nc(C(=O)NCC(=O)N3CCCCCC3)c3ccccc3c2=O)cc1Cl | 18.4 µM (active) | – |
| COCC(=O)N1CCc2ccc(NC(=O)c3ccccc3Cl)cc2C1 | inactive | – |
| Cc1c(C)c2ccc(OCC(=O)N3CCC(C(=O)O)CC3)c(C)c2oc1=O | inactive | – |
| CCOc1ccc(N(CC(=O)NCCc2ccc(OC)cc2)S(C)(=O)=O)cc1 | inactive | – |
| Cc1ccc(C(=O)N/C(=C\c2ccco2)C(=O)NC2CCS(=O)(=O)C2)cc1 (stereo not given) | inactive | – |
| Cc1ccc(CNC(=O)Cc2cn(C)c3ccccc23)cc1 | inactive | – |
| COc1ccc(N2C(=O)CC(N3CCC(C(N)=O)CC3)C2=O)cc1 (stereo not given) | inactive | – |
| Cc1ccc(N2CC(C(=O)NCCS(=O)(=O)N3CCN(c4ccccc4)CC3)CC2=O)cc1 (stereo not given) | inactive | – |
| O=C(O)C1=C[C@H](c2cccs2)C[C@H](OCCCCO)O1 | inactive | – |
| COc1ccc(CC2c3cc(OC)c(OC)cc3CC[N+]2(C)CCC(=O)OCCCCCOC(=O)CC[N+]2(C)CCc3cc(OC)c(OC)cc3C2Cc2ccc(OC)c(OC)c2)cc1OC (stereo not given) | 16.4 µM (active) | – |
| O=C(CCc1ccccc1)Nc1nn[nH]n1 | inactive | – |

| SMILES | Potency | activity change, negative = growth inhibition |
| --- | --- | --- |
| CC(C)Oc1ccc(CNC(=O)C2CCN(c3nc4ccccc4n(C)c3=O)CC2)cc1 | inactive | – |
| O=C(NC1CC1)C1=C[C@H](c2coc3ccccc3c2=O)C[C@H](OCCCCO)O1 | inactive | – |
| COC(C[C@@H](O)C[C@H](O)[C@H](C)OCc1ccccc1)OC | inactive | – |
| O=C(Cn1c(=O)n(Cc2ccco2)c(=O)c2ccccc21)NCC1CCCO1 (stereo not given) | inactive | – |
| COc1ccc(-c2nc(S(=O)(=O)c3ccccc3)c(N3CCCCC3)o2)cc1 | 23.1 µM (active) | – |
| Cc1cc(Cl)ccc1C(=O)C1CCCN(C(=O)c2ccc3c(c2)OCO3)C1 (stereo not given) | 10.3 µM (active) | – |
| COc1ccc(CCNC(=O)/C(C#N)=C2\N=C(NC(=O)c3cccs3)c3ccccc32)cc1 | 10.3 µM (active) | – |
| CC(=O)NCC(=O)N1CCCC(C(=O)c2ccc3c4c(cccc24)CC3)C1 (stereo not given) | inactive | – |
| C=CCc1ccc(OCC(O)CN2CCN(Cc3ccccc3)CC2)c(OC)c1 (stereo not given) | inactive | – |
| Cn1c(=O)c2c(SCC(=O)NCC3CCCO3)nc(-c3ccccc3F)nc2n(C)c1=O (stereo not given) | inactive | – |
| O=C(c1ccccc1F)N1CCN(S(=O)(=O)c2ccc(Br)cc2)CC1 | inactive | – |
| CCOC(=O)CCNC(=O)N1CCCC(C(=O)c2ccccc2SC)C1 (stereo not given) | inactive | – |
| CCOc1ccccc1NC(=O)CCS(=O)(=O)c1cccc2nsnc12 | inactive | – |
| COc1cc(NC(=O)CCS(=O)(=O)c2ccc3c(c2)oc(=O)n3C)cc(OC)c1 | inactive | – |
| CC(CCc1ccccc1)NC(=O)COC(=O)c1ccc(F)cc1 (stereo not given) | inactive | – |
| CCCOc1ccc(/C=N/NC(=O)C2CC2)c(OCCC)c1 | inactive | – |
| CCCc1nc(N)nc2c1C(=O)CC(C)(C)C2 | inactive | – |
| COC(C)C(C(=O)OCC1=CCN2CC[C@H](O)[C@@H]12)C(C)C (stereo not given in full) | – | -27.6% [at 9.04 µM] |
| CCOc1ccc(-c2nonc2NC(=O)c2oc3ccc(CC)cc3c2C)cc1 | 18.4 µM (active) | – |
| CCOc1ccccc1-c1cc(C(=O)N2CCOCC2)c2ccccc2n1 | inactive | – |
| Cc1ccc(C(C[N+](=O)[O-])c2c(C)cc3ccccn23)cc1 (stereo not given) | 10.3 µM (active) | – |
| CC(=O)Nc1ccc(S(=O)(=O)N(C)c2ccc(OCC(=O)OCC(=O)N3CCCCC3)cc2)cc1 | inactive | – |
